From PubChem
In the library only some 8.7% were active in any assay of this set; here they are far more common.
ALOX12 inh: ALOX12 (human) lipoxygenase inhibition; purified 12hLO, xylenol orange hydroperoxide absorbance; Potency, µM (highest dose often 108 µM), without a hit: at the top dose activity change, negative = inhibition, usual class: inhibitors; AID 1671190; 580,000 tested, 1.1% active; further: on the % scale 0 is the no-effect control and ±100 the full control effect
Target sequence (P18054 whole entry, looked up): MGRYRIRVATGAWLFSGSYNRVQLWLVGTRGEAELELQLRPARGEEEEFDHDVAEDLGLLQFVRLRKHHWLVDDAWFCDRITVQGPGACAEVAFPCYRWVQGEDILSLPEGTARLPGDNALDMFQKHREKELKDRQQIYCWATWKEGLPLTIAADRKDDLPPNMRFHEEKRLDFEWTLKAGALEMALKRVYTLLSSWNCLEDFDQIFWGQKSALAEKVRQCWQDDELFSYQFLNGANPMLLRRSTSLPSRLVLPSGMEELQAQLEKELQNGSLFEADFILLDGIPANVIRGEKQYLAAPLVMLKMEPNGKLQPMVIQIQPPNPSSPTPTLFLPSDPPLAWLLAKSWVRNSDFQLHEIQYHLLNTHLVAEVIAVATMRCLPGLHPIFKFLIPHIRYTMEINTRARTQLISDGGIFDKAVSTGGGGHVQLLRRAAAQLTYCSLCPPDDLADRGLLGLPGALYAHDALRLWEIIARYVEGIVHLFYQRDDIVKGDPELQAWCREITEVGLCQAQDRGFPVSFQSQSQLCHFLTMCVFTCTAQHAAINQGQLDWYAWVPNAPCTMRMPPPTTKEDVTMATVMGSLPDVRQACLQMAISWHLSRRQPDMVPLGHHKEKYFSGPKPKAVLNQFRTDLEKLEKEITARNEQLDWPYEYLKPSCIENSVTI
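Hydroperoxide product was detected by ferrous iron/xylenol orange as the 573 to 405 nm absorbance ratio. Arachidonic acid at 40 uM (final) was turned over for 30 min at room temperature by 150 nM human 12hLO, pH 7.0 Hepes buffer, after 15 min compound preincubation.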
HP1b binding inh: inhibitors of HP1-beta chromodomain binding to methylated histone tails; P83916; AlphaScreen HP1-beta / biotin-H3K9me3 peptide binding; Potency, µM (highest dose often 114 µM), inactives show at the highest dose activity change, negative = inhibition, hits mostly inhibitors; 390,000 tested, 0.56% active; AID 540317; further: nearly all actives have a fitted effect of over 70% in size
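Compound inhibition of the preformed complex between 50 nM HP1-beta and 50 nM biotinylated H3K9me3 peptide was read by AlphaScreen. Buffer was PBS pH 7.4 with 0.01% Tween-20. Incubations ran 30 min at room temperature, with 10 ug/mL donor/acceptor beads.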
JMJD2A Tudor inh: inhibitors of human JMJD2A Tudor domain. O75164. AlphaScreen JMJD2A-Tudor / H3K4me3 peptide binding. Potency, µM (doses to about 114 µM), without a hit: at the highest dose activity change, negative = inhibition, hits mostly inhibitors. 390,000 tested, 4.4% active. AID 504339; further: on the % scale 0 is the no-effect control and ±100 the full control effect; nearly all actives have a fitted effect of over 50% in size
BAZ2B block: inhibitors of human BAZ2B bromodomain | Q9UIF8 | AlphaScreen BAZ2B-H3K14Ac peptide displacement | Potency, µM (highest dose often 114 µM), for the others: at the top dose activity change, negative = inhibition, actives largely listed as inhibitors | 360,000 tested, 4.4% active | AID 504333; further: on the % scale 0 is the no-effect control and ±100 the full control effect; nearly all actives have a fitted effect of over 60% in size
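Compounds, titrated to a top concentration of 110 uM, were incubated 30 min at room temperature with preformed BAZ2B/acetyl-K14 H3 peptide complex (50 nM each). Proximity signal was measured by AlphaScreen after 20 min with beads.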
G9a inh: inhibitors of human histone lysine methyltransferase G9a; Q96KQ7; G9a H3K9 monomethylation, AlphaScreen, 2 h; Potency, µM (highest dose often 102 µM), for the others: at the top dose activity, negative = inhibition, usual class: inhibitors; 350,000 tested, 8.8% active; further: on the % scale 0 is the no-effect control and ±100 the full control effect; nearly all actives have a fitted effect of over 75% in size
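Enzyme 20 nM + cpd, 15 min RT; add b-H3K9 pep 500 nM / SAM 20 uM; 2 h RT; anti-H3K9me1 Ab 0.5 ug/mL + SA donor / anti-rabbit acceptor beads 20 ug/mL each, 10 min; AlphaScreen read.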
Sfp PPTase inh: inhibitors of Bacillus subtilis Sfp phosphopantetheinyl transferase. AID 1490. Potency, µM, for the others: largest response in the series, negative = inhibition, usual class: inhibitors. Q9F4F7. Biochemical Sfp PPTase activity, qHTS. 310,000 tested, 3.5% active;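 further: the enzyme is Sfp with the accession as filed and its product quenches rhodamine fluorescence; 0% = enzyme reaction without inhibitor and -100% = no enzyme wells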
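Sfp 15 nM + cpd, 15 min RT; start w/ rhodamine-CoA 5 uM, BHQ-2-YbbR 12.5 uM (final); 50 mM Hepes pH 7.6, 10 mM MgCl2, 0.01% NP-40, 0.01% BSA; read 525/598 nm at 0 and 30 min.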
* = called active by the depositor; ? = inconclusive; / = not tested or not shown; ! = a repeat was not active; [ ] = remark or other dose. The call rests on the fitted dose curve; in most records, active means well fitted curve in the direction sought with a large enough effect; inconclusive means small, poorly fitted or top-dose-only effect, or another doubt; inactive means no such curve, though single readings can be large; an effect the other way counts as inactive or inconclusive. Potency means the concentration at half of the fitted maximal effect.

SMILES	ALOX12 inh	HP1b binding inh	JMJD2A Tudor inh	BAZ2B block	G9a inh	Sfp PPTase inh
O=C1NC(=O)C(=Cc2ccc3ccccc3c2)C(=O)N1	?	37%	-19%	-2%	-40%[12.7 µM]	40µM*
CCCC(C)c1nnc(NC(=O)CCS(=O)(=O)c2ccccc2)s1 (stereo not given)	?	?	50µM*	?	4µM*	18µM*
O=C1CCC2(CCNCC2)CCN1CC1CC1	-15%	/	/	/	/	/
CN1CCN(Cc2cc3c(cc2[N+](=O)[O-])OCO3)CC1	0%	22%	-15%	6%	/	0%
CCOC(=O)c1c(/N=C/C2C(=O)NC(=O)NC2=O)sc2c1CCC2	-2%	34%	-3%	-5%	?	35µM*
NC(N)=Nc1ccc2[nH]c3c(c2c1)C[C@@]1(O)[C@H]2Cc4ccc(O)c5c4[C@@]1(CCN2CC1CC1)[C@H]3O5	/	?	3.5µM*	25µM*	1.3µM*	/
CC(C)[C@@]1(NC(=O)[C@@H]2C=C3c4cccc5[nH]cc(c45)C[C@H]3N(C)C2)O[C@@]2(O)[C@@H]3CCCN3C(=O)[C@H](Cc3ccccc3)N2C1=O	/	/	/	-35%	8.9µM*	?
CCOC(=O)C1(c2ccccc2)Oc2ccccc2C(c2ccc(OC)cc2)=C1C(=O)OC (stereo not given)	-51%	30%	-18%	/	22µM*	-8%
CC(C)(C)NC(=S)/N=C(\N)N[N+](=O)[O-]	0%	11%	-12%	?	22µM*	?
CN1Cc2ccccc2-n2ccnc2C12CCN(C(=O)c1ccoc1)CC2	45%	/	/	/	/	/
CC1=C(O)C(=O)C=C2C1=CC=C1[C@]2(C)CC[C@@]2(C)C3C[C@](C)(C(=O)O)CC[C@@]3(C)CC[C@@]12C (stereo not given in full)	/	/	/	/	?	-99%
CN(C)Cc1cn(C[C@H]2C[C@@H]3CCN2C[C@@H]3C(=O)NC2CC2)nn1	3%[176 µM]	/	/	/	/	/
O=C(N1[C@H]2CC[C@@H]1c1cnc(-c3ccc(F)cc3)nc1C2)C1(c2ccccc2)CC1	34%	/	/	/	/	/
COc1cccc(CNCCc2ccc(F)cc2)c1	0%	4%	?	40µM*	-19%	-9%
COc1ccc(NC(=S)NC(NC(=O)CF)C(Cl)(Cl)Cl)c([N+](=O)[O-])c1 (stereo not given)	8%	15%	3%	?	10µM*	-6%
Cc1cc(/C=C2\C(=O)NC(=O)N(c3ccc(Br)cc3)C2=O)c(C)n1C	?	22%	-8%	29%	?	-2%
O=C(CCN1CCN(CCO)CC1)N1c2ccccc2Sc2ccc(C(F)(F)F)cc21	18%	38%	56µM*	-12%	?	-4%
COc1ccc(-n2cc(C3=CCN(CCN4CCOCC4)CC3)cn2)cc1	27%	/	/	/	/	/
Cn1cc(C=C(C#N)C#N)c2ccccc21	0%	79%	-9%	-21%	/	5%
CC1OC1P(=O)(O)O (stereo not given)	/	/	/	/	25µM*!	5%
N#CC(C#N)=NNc1ccc(-n2ccc(C(F)(F)F)n2)cc1	28µM*	-18%	?	32µM*	32µM*	-4%
CC(C)C1c2cccn2-c2ccccc2CN1C(=O)Nc1ccccc1F (stereo not given)	-3%	/	/	/	/	/
CC(C)NC(=O)[C@H]1CN2CC[C@H]1C[C@@H]2Cn1cc(CO)nn1	10%[176 µM]	/	/	/	/	/
NC(=O)c1ccc(N2CC3CCC(C2)N3CC(F)(F)F)nn1	12%[6.33 µM]	/	/	/	/	/
NC(Cc1nc2ccccc2[nH]1)c1ccc(Cl)cc1 (stereo not given)	?	11%	-25%	-25%	40µM*	19%
SMILES	ALOX12 inh	HP1b binding inh	JMJD2A Tudor inh	BAZ2B block	G9a inh	Sfp PPTase inh
Oc1ccccc1/C=N/NP(=S)(c1ccccc1)c1ccccc1	20%	63%	-33%	/	70%	39%
CC(C)C1C(=O)N2CCCC2[C@]2(O)O[C@@](NC(=O)[C@@H]3C=C4c5cccc6[nH]cc(c56)C[C@H]4N(C)C3)(C(C)C)C(=O)N12 (stereo not given in full)	/	/	/	/	/	-16%
CCOC(=O)c1c(NC(=O)C(c2ccccc2)c2ccccc2)sc2c1C1CCN2CC1	?	1%	?	?	50µM*	?
CN1Cc2ccccc2-n2ccnc2C12CCN(C(=O)c1ccc(C(F)(F)F)cc1)CC2	46%	/	/	/	/	/
CCC(=O)c1ccc(OC)c(OC)c1	?	26%	-11%	-16%	-2%	26%
Cc1ccc(/C=C2\C(=O)NC(=S)N(c3ccc(F)cc3)C2=O)s1	?	11%	-34%	45µM*	6.3µM*	-3%
Cc1ccccc1-c1ccc2n(c1=O)C[C@H]1C[C@@H]2CN(C(=O)c2cccs2)C1	38%[176 µM]	/	/	/	/	/
O=C(O)CCCCNCc1ccc(C(=O)O)cc1	0%	/	/	/	/	/
CN1CCC(=O)C2CCCCC21 (stereo not given)	-7%	/	/	/	/	/
CCCC1(CCC)C(=O)NC(=NCc2ccccc2)NC1=O	?	1%	-10%	3%	45µM*	-7%
CCN(CC)c1ccc(/C=C2\C(=O)NC(=S)N(c3ccc(OC)cc3OC)C2=O)o1	/	-15%	-26%	/	/	/
COc1ccc(N2CC(C(=O)NCc3ccco3)CC2=O)cc1 (stereo not given)	-25%	25%	?	-13%	18µM*	?
COc1ccc(CNCCc2ccccc2F)c(OC)c1C	?	?	18µM*	?	79µM*	-21%
CCCNC1CCCC1	-27%	/	/	/	/	/
Cc1cccc(N2C(=O)NC(=O)/C(=C\c3cnc(-c4ccccc4)nc3)C2=O)c1	?	11%	?	-3%	7.1µM*	?
CC(C)(C)C(=O)Cn1c(NCCCl)nc2ccccc21	-15%	32%	-10%	-21%	40µM*	8%
CN(C)c1nc(-c2ccccc2)[n+](C)s1	?	1%	-18%	1%	3.2µM*	18µM*
CNc1ccc2oc(C[C@@H]3OC4(CC[C@@H]3C)O[C@H](C(C)C(=O)c3ccc[nH]3)[C@H](C)C[C@H]4C)nc2c1C(=O)O (stereo not given in full)	/	/	/	/	18µM*	17%
CC1OC(C[N+](C)(C)C)CC1O (stereo not given)	0%	17%	-8%	14%	2%[59 µM]	/
COc1ccccc1CNC(=O)[C@H]1CN2CCC1C[C@@H]2Cn1cc(CN(C)Cc2ccccc2)nn1 (stereo not given in full)	28%	/	/	/	/	/
O=C1NC(=O)[C@]2(Cc3ccccc3N3CCN(c4ccccc4)CC32)C(=O)N1c1ccccc1 (stereo not given in full)	?	14%	?	-31%	3.2µM*	-3%
O=C(Nc1ccccc1F)N1[C@H]2CC[C@@H]1c1cncnc1C2	-6%	/	/	/	/	/
O=[S+]([O-])(C1CC1)N1C2CCC1CN(Cc1cccnc1)C2	3%[6.33 µM]	/	/	/	/	/
